Data published in PubChem BioAssay AID1159580 (chemical genetic matrix, 2015).
“And” between values parts separate entries of the source, which are not always exact repeats. Equal entries are not always repeated. The whole screen tested about 5,500 compounds, of which about 2,000 (36%) were called active. Not shown: some 18% with an inconclusive outcome. Rule as the data show it: active = normalized growth mostly below about 0.91 (no sharp cut-off); inconclusive = no clear call, values can overlap the other calls; inactive = mostly above about 0.92. This is one part of the list.

Experiment: chemical genetic growth profiling, strain panel (AID 1159580);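 also: tested at 20 µM; growth read once vehicle control cultures reached saturation at 30 °C; 1 = growth at the plate median or of vehicle wells; lower values mean less growth of the strain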
Settings: S. cerevisiae deletion strains, growth OD

Measured: normalized growth

NCCCNCCSP(=O)(O)O
inactive: locus YAL013W, strain DEP1, hits give low values 0.988 and 1.01 | locus YAL021C, strain ccr4, hits give low values 0.985 | locus YAL026C, strain drs2, hits give low values 0.976 | locus YAL030W, strain snc1, hits give low values 0.968 | locus YAL040C, strain CLN3, hits give low values 1 | locus YBL061C, strain skt5, hits give low values 0.97 | locus YBR009C, strain hhf1, hits give low values 0.988 | locus YBR021W, strain FUR4, hits give low values 0.967 | locus YBR023C, strain chs3, hits give low values 0.976 | locus YBR171W, strain sec66, hits give low values 0.96 | locus YBR229C, strain ROT2, hits give low values 1 | locus YBR231C, strain swc5, hits give low values 0.975 | locus YBR279W, strain paf1, hits give low values 0.995 | locus YCL011C, strain gbp2, hits give low values 0.957 | locus YCL016C, strain dcc1, hits give low values 0.982 | locus YCL029C, strain bik1, hits give low values 0.988 | locus YCL061C, strain MRC1, hits give low values 0.983 | locus YCL069W, strain vba3, hits give low values 0.994 | locus YCR088W, strain abp1, hits give low values 0.982 | locus YDL005C, strain med2, hits give low values 0.969 | locus YDL035C, strain GPR1, hits give low values 0.994 | locus YDL040C, strain nat1, hits give low values 0.987 | locus YDL074C, strain BRE1, hits give low values 0.993 | locus YDL101C, strain DUN1, hits give low values 0.984 | locus YDL134C, strain PPH21, hits give low values 0.994 | locus YDL185W, strain tfp1, hits give low values 0.944 | locus YDL192W, strain arf1, hits give low values 0.986 | locus YDR001C, strain nth1, hits give low values 0.977 | locus YDR069C, strain doa4, hits give low values 0.968 | locus YDR101C, strain arx1, hits give low values 1 | locus YDR137W, strain rgp1, hits give low values 0.968 | locus YDR150W, strain NUM1, hits give low values 0.949 | locus YDR159W, strain sac3, hits give low values 0.98 | locus YDR162C, strain NBP2, hits give low values 0.992 | locus YDR195W, strain ref2 0.989 | locus YDR297W, strain sur2, hits give low values 0.983 | locus YDR318W, strain mcm21, hits give low values 0.986 | locus YDR334W, strain swr1, hits give low values 0.933 | locus YDR335W, strain msn5, hits give low values 0.981 | locus YDR388W, hits give low values 1 | locus YDR392W, strain spt3, hits give low values 0.927 | locus YDR502C, strain sam2, hits give low values 0.993 | locus YEL003W, strain gim4, hits give low values 0.988 | locus YEL037C, strain rad23, hits give low values 0.981 | locus YEL061C, strain CIN8 (second series), hits give low values 0.972 | locus YEL061C, strain CIN8, hits give low values 0.998 | locus YER002W, strain NOP16, hits give low values 0.997 | locus YER015W, strain faa2, hits give low values 0.973 | locus YER016W, strain bim1, hits give low values 0.991 | locus YER110C, hits give low values 0.989 | locus YER111C, strain swi4, hits give low values 0.988 | locus YER155C, strain BEM2 (second series), hits give low values 0.983 | locus YER155C, strain BEM2, hits give low values 0.942 | locus YER167W, strain BCK2, hits give low values 0.991 | locus YFR010W, strain ubp6, hits give low values 0.957 | locus YGL078C, strain dbp3, hits give low values 0.987 | locus YGL086W, strain mad1, hits give low values 0.978 | locus YGL167C, strain pmr1, hits give low values 0.976 | locus YGL173C, strain kem1, hits give low values 0.944 | locus YGL227W, strain vid30, hits give low values 0.974 | locus YGL240W, strain doc1, hits give low values 0.984 | locus YGL248W, strain PDE1, hits give low values 1 | locus YGL253W, strain hxk2, hits give low values 0.989 | locus YGR078C, strain PAC10, hits give low values 0.984 | locus YGR135W, strain pre9, hits give low values 0.984 | locus YGR229C, strain SMI1, hits give low values 0.964 | locus YGR252W, strain gcn5, hits give low values 0.978 | locus YHR013C, strain ard1, hits give low values 0.981 | locus YHR027C, strain rpn1, hits give low values 0.959 | locus YHR030C, strain SLT2, hits give low values 0.993 | locus YHR079C, strain IRE1 (second series), hits give low values 0.991 | locus YHR094C, strain hxt1, hits give low values 0.979 | locus YHR129C, strain ARP1, hits give low values 0.999 | locus YHR142W, strain chs7, hits give low values 0.936 | locus YHR200W, strain rpn10, hits give low values 0.983 | locus YIL066C, strain RNR3, hits give low values 0.995 | locus YIL073C, strain SPO22, hits give low values 0.941 | locus YIL125W, strain kgd1, hits give low values 1 | locus YIR030C, strain dcg1, hits give low values 0.998 | locus YJL092W, strain hpr5, hits give low values 0.979 | locus YJL095W, strain BCK1 (second series), hits give low values 0.983 | locus YJL095W, strain BCK1, hits give low values 1.02 | locus YJL115W, strain asf1, hits give low values 0.955 | locus YJL129C, strain trk1, hits give low values 1 | locus YJL134W, strain LCB3, hits give low values 0.989 | locus YJL154C, strain vps35, hits give low values 0.972 | locus YJL164C, strain tpk1, hits give low values 0.992 | locus YJL166W, strain qcr8, hits give low values 0.956 | locus YJL168C, strain set2, hits give low values 1 | locus YJL187C, strain SWE1 (second series), hits give low values 0.99 | locus YJL187C, strain SWE1, hits give low values 0.982 | locus YJR043C, strain POL32, hits give low values 0.994
